tested on: THRa:RXRa (NR concentration 90 nM, RXRa partner concentration 90 nM); assay: PBM binding z-score (relative to random genomic background probes); higher = stronger binding; sequences stand for … in GC…GCGATTGACAGCGTAGAATGAAGG
Summary of the method: (§1)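 Custom Agilent 4×180K protein-binding microarrays carried double-stranded probes. Their 34-nt variable regions held direct-repeat seeds, single-nucleotide variants, half-site ablations and random human genomic background sequences. Arrays were incubated 1 h with ligand-free nuclear receptor dimers in PBS pH 7.4, 2% milk, 0.02% Triton X-100, 1 mM DTT, 0.2 mg/mL BSA and 0.4 mg/ml salmon testes DNA. Antibodies against each partner (one per run) detected binding, and scanned fluorescence was regression-normalized. Binding z-scores use random background probes as reference.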

Sequence	PBM binding z-score
CAAACTAGGTCAAGGTCAAGGTCGGTTTGTGCCA	4.54
CGTCAAAGTTCAAGATAACGTAACAGAAAGCAGC	1.72
CCTAGTTGGTCAAGGTCACACAAGCTATAGGTAC	4.19
GCAGGCAGGTGAAACGCAGGTAACTCAGGGTGGC	1.58
CGAACTAGGTTATTGACAGGACAGTGAATAGTAA	1.27
CGAACTAGGTCATTGACAGGACACTGAATAGTAA	3.03
CGTCAAGGTTCAACTAAGGTAACGTAAAGCACGC	5.38
CTCGAAAGGTCGGTCGAGGTGAGTATACGGATAA	5.04
TCAGACAGATGAAGGTAACTCAGGTACGCAGTCG	1.03
CGAACGAGGGCATGAGTTAATAGCAAATGCCGAT	1.13
GCTTGTAGATCAGGGTTAAGAAAGACTAAGCTAA	0.939
AATAGCAGGCCAAGTTTGGGTCACTCAAACAAAG	2.63
GCGACTGGGGCATCAGCATGTTACCATAACTTAA	0.125
CGTCCAAGGTTAGCAGGTCAGTGAAAGCGACGTG	2.07
ATCTCTAGGTAAGACTAAGTTCAGTGAAGAACGC	1.34
GCTTACGGGTCATAGGTTATAGCATGAATAGAAT	2.9
TGAATAAGGTTAAAGATCAGGGAACGTGGCGTCG	2.48

tested on: THRa homodimer (NR concentration 90 nM); assay: as above
Summary of the method: as §1

Sequence	PBM binding z-score
CCTAACAGGCCAATCTGGGTCACTCAAGGCTTGA	0.717
CTCGAAAGGTCGTGCTCAGGTGAGTTTACCAAAC	1.18
CCAACTGGGGCAAGGTTACCATAACGCACAGCCA	0.42
TCTATTAGTTTATTAGGGCAACCGAAACAGCGGA	1.62
GCGACTGGGGCCTCAGCAGGTTACCATAACTTAA	-0.118
TCGAGTACGTTAGGGGCATTCAGAATGGCGTCGA	-0.622
CGTCCAAGGTCATAGGAGGTCGGTGAAGACAGAT	2.45
AGTCAAAGTTCATCTAGGTACCGTAAGATATGCT	-0.565
CGTCAAAGTTCAACTAGGGTAACGTAAAGCACGC	0.583
TCGAGTAGCTTAGTCGGGGCATTCAGCCAACATA	-0.688
GCATATAGGTGATACAAGGTGAAAGTCCGATTGT	0.943
CCTACTGGGCCATCAGGTCATAGATATCAACGTT	2.91
ATCTCTAGGTAACCAAGTTCCGTGAATGCCGAAC	0.462
CCTAGCAGGCCAATCAGGGTCACTCAAGGCTTGA	1.15
ATCTCTAGGTAACCCAGTTCAGTGAATGCCGAAC	0.872
CAAACTAGGTCACAGAGGTCAAAGCCCGTGCGTA	2.99
CAAACTAGGTCACGACAGGTCAAAGTCGAATGAC	2.47
CCTGCTAGGTCAATAGTCAGCTAAAGCAGCTCGC	0.258
GGAAGGAGGGCAAAGTTGATAGCATCTGTCGACG	0.664
TCATATAGGTACAGGTGAAAGTCGAACGATATGA	-0.52

Sequence	PBM binding z-score
CGAACGAGGGCATCAGTTGATAGCAAATGCCGAT	-0.293
AGAACGAGGGCAATGAGTTAATAGCACGGGTGGC	-0.107
CAAACTAGGTCAAGGTCAAGGTCGGTTTGTGCCA	4.73
CGTCAAAGTTCAAGATAACGTAACAGAAAGCAGC	-0.18
CCTAGTTGGTCAAGGTCACACAAGCTATAGGTAC	3.83
GCAGGCAGGTGAAACGCAGGTAACTCAGGGTGGC	-0.371
CGAACTAGGTTATTGACAGGACAGTGAATAGTAA	-0.0792
CGAACTAGGTCATTGACAGGACACTGAATAGTAA	1.06
CGTCAAGGTTCAACTAAGGTAACGTAAAGCACGC	1.72
CTCGAAAGGTCGGTCGAGGTGAGTATACGGATAA	0.386
TCAGACAGATGAAGGTAACTCAGGTACGCAGTCG	-0.261
CGAACGAGGGCATGAGTTAATAGCAAATGCCGAT	-0.42
GCTTGTAGATCAGGGTTAAGAAAGACTAAGCTAA	-0.435
AATAGCAGGCCAAGTTTGGGTCACTCAAACAAAG	0.748
GCGACTGGGGCATCAGCATGTTACCATAACTTAA	-0.404
CGTCCAAGGTTAGCAGGTCAGTGAAAGCGACGTG	0.653
ATCTCTAGGTAAGACTAAGTTCAGTGAAGAACGC	0.876
GCTTACGGGTCATAGGTTATAGCATGAATAGAAT	0.18
TGAATAAGGTTAAAGATCAGGGAACGTGGCGTCG	0.616

tested on: VDR homodimer (NR concentration 270 nM); assay: as above
Summary of the method: as §1

Sequence	PBM binding z-score
CCTAACAGGCCAATCTGGGTCACTCAAGGCTTGA	0.191
CTCGAAAGGTCGTGCTCAGGTGAGTTTACCAAAC	3.54
CCAACTGGGGCAAGGTTACCATAACGCACAGCCA	-0.0492
TCTATTAGTTTATTAGGGCAACCGAAACAGCGGA	1.29
GCGACTGGGGCCTCAGCAGGTTACCATAACTTAA	-0.622
TCGAGTACGTTAGGGGCATTCAGAATGGCGTCGA	5.05
CGTCCAAGGTCATAGGAGGTCGGTGAAGACAGAT	3.77
AGTCAAAGTTCATCTAGGTACCGTAAGATATGCT	5.46
CGTCAAAGTTCAACTAGGGTAACGTAAAGCACGC	4.44
TCGAGTAGCTTAGTCGGGGCATTCAGCCAACATA	-0.534
GCATATAGGTGATACAAGGTGAAAGTCCGATTGT	0.0464
CCTACTGGGCCATCAGGTCATAGATATCAACGTT	1.11
ATCTCTAGGTAACCAAGTTCCGTGAATGCCGAAC	-0.111
CCTAGCAGGCCAATCAGGGTCACTCAAGGCTTGA	1.77
ATCTCTAGGTAACCCAGTTCAGTGAATGCCGAAC	1.39
CAAACTAGGTCACAGAGGTCAAAGCCCGTGCGTA	6.06
CAAACTAGGTCACGACAGGTCAAAGTCGAATGAC	2.23
CCTGCTAGGTCAATAGTCAGCTAAAGCAGCTCGC	-0.379
GGAAGGAGGGCAAAGTTGATAGCATCTGTCGACG	1.44
TCATATAGGTACAGGTGAAAGTCGAACGATATGA	0.343

Sequence	PBM binding z-score
CGAACGAGGGCATCAGTTGATAGCAAATGCCGAT	1.48
AGAACGAGGGCAATGAGTTAATAGCACGGGTGGC	1.99
CAAACTAGGTCAAGGTCAAGGTCGGTTTGTGCCA	4.06
CGTCAAAGTTCAAGATAACGTAACAGAAAGCAGC	3.57
CCTAGTTGGTCAAGGTCACACAAGCTATAGGTAC	3.72
GCAGGCAGGTGAAACGCAGGTAACTCAGGGTGGC	-0.723
CGAACTAGGTTATTGACAGGACAGTGAATAGTAA	0.278
CGAACTAGGTCATTGACAGGACACTGAATAGTAA	1.18
CGTCAAGGTTCAACTAAGGTAACGTAAAGCACGC	3.36
CTCGAAAGGTCGGTCGAGGTGAGTATACGGATAA	0.0425
TCAGACAGATGAAGGTAACTCAGGTACGCAGTCG	0.0374
CGAACGAGGGCATGAGTTAATAGCAAATGCCGAT	1.02
GCTTGTAGATCAGGGTTAAGAAAGACTAAGCTAA	0.148
AATAGCAGGCCAAGTTTGGGTCACTCAAACAAAG	0.388
GCGACTGGGGCATCAGCATGTTACCATAACTTAA	-0.64
CGTCCAAGGTTAGCAGGTCAGTGAAAGCGACGTG	0.443
ATCTCTAGGTAAGACTAAGTTCAGTGAAGAACGC	2.25
GCTTACGGGTCATAGGTTATAGCATGAATAGAAT	0.952
TGAATAAGGTTAAAGATCAGGGAACGTGGCGTCG	0.301
